Compound activity deposited in PubChem BioAssay by National Center for Advancing Translational Sciences (NCATS).
An excerpt weighted towards active compounds, which were near 0.55% of everything screened.
HEK293 tox – cytotoxic in the GLP-1 receptor inverse agonist counter-screen. Potency, µM (series often up to 38.3 µM), inactives show at the highest dose activity change, negative = inhibition, usual class: inhibitors. HEK293 cAMP-luciferase reporter cells, luminescence, 24 h. actives 0.13% (n = 410,000);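 further: loss of luciferase light is scored as toxicity; on the % scale 0 is the no-effect control and ±100 the full control effect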
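Seeding density was 200 cells/uL; after overnight-length (12 h) culture, 23 nL compounds went on for 24 h at 37 °C. Readout used a luciferase detection reagent, luminescence taken after 12 min at room temperature.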
EPAC2 agonist – EPAC2 (human) agonism | Q8WZA2 | EPAC2 activation, biochemical qHTS; response scale: 100% = 6.5 mM cAMP response | Potency, µM (series often up to 154 µM), without a hit: at the highest dose activation, usual class: activators | actives 0.079% (n = 360,000) | AID 720711; further: nearly all actives have a fitted effect of over 50% in size
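Readout is BODIPY fluorescence (480 nm excitation, 540 nm emission), which falls as labeled GDP is exchanged off Rap1B. EPAC2 at 100 nM acted on 250 nM RAP1B-BODIPY-GDP with 50 uM GDP present.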
EPAC1 antag – EPAC1 (human) antagonism; actives 0.14% (n = 360,000); O95398; Potency, µM (doses to about 115 µM), for the others: at the highest dose activity change, negative = inhibition, hits mostly inhibitors; EPAC1 GEF assay, Rap1b-BODIPY-GDP exchange fluorescence;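 further: plate controls were vehicle for no effect and positive control for full effect; nearly all actives have a fitted effect of over 50% in size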
Target sequence (O95398 whole entry, looked up): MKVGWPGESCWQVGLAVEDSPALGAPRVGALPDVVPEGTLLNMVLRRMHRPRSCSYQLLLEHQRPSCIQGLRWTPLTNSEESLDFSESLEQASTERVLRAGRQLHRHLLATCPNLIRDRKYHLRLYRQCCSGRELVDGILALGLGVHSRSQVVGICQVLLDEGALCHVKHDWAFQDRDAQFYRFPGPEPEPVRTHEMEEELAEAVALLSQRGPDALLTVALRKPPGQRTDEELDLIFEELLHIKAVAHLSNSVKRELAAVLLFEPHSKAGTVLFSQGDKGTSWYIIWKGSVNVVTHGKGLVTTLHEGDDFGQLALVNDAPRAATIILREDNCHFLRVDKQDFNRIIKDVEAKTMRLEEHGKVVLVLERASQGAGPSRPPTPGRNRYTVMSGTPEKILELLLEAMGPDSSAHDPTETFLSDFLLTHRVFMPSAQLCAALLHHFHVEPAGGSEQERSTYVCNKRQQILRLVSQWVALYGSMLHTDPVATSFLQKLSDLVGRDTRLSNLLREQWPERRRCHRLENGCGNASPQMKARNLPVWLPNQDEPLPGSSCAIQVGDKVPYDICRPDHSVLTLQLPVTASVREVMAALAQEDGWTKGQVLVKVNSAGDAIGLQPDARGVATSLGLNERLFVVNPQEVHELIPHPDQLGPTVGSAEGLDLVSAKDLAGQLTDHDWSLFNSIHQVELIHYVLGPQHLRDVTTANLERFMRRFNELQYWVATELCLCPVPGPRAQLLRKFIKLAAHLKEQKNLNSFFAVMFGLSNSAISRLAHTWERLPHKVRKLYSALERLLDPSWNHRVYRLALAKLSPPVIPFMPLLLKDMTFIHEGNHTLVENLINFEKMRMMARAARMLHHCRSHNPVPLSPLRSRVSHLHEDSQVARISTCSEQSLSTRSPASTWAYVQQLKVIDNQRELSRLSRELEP
EPAC2 antagonist – blocks human EPAC2 exchange factor. Q8WZA2. EPAC2 GEF exchange of Rap1B-BODIPY-GDP, fluorescence. actives 0.18% (n = 360,000). Potency, µM (top dose mostly 114 µM), for inactives: at the top dose activity, negative = inhibition, most hits filed as inhibitors. AID 720708; further: on the % scale 0 is the no-effect control and ±100 the full control effect; nearly all actives have a fitted effect of over 45% in size
EPAC1 agonist – agonists of human EPAC1. O95398. EPAC1 agonist qHTS, biochemical assay; response scale: 100% = response to 6.5 mM cAMP. Potency, µM (titrated, usually from 154 µM), without a hit: at the highest dose activation, usual class: activators. actives 0.073% (n = 360,000). AID 720707; further: nearly all actives have a fitted effect of over 60% in size
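Compounds were pinned as a concentration titration into mixtures of EPAC1 (100 nM), BODIPY-GDP-loaded Rap1B (250 nM) and GDP (50 uM). After 5 min at room temperature, fluorescence was followed for 30 min; activity was scaled to 6.5 mM cAMP.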
USP1-UAF1 inh – USP1/UAF1 (human) deubiquitinase inhibition; recombinant USP1/UAF1, Ub-Rhodamine cleavage fluorescence; Potency, µM (doses to about 57.1 µM), for inactives: at the top dose activity change, negative = inhibition, hits mostly inhibitors; actives 0.23% (n = 390,000); AID 743255; further: on the % scale 0 is the no-effect control and ±100 the full control effect; nearly all actives have a fitted effect of over 60% in size
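In this screen, compounds sit with the deubiquitinase complex (1nM) for 15 min at room temperature before Ub-Rho is added at 150nM final. Fluorescence rise is then followed for 6 reads every 60 seconds.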
* hit, by the source's call; i = inactive; ? = inconclusive; . = no result shown; ! = not confirmed by another sample; [ ] = remark or other dose. The call rests on the fitted dose curve; in most records, active means well fitted curve in the direction sought with a large enough effect; inconclusive means small, poorly fitted or top-dose-only effect, or another doubt; inactive means no such curve, though single readings can be large; an effect the other way counts as inactive or inconclusive. Potency means the concentration at half of the fitted maximal effect.

SMILES	HEK293 tox	EPAC2 agonist	EPAC1 antag	EPAC2 antagonist	EPAC1 agonist	USP1-UAF1 inh
Cc1nnc(SCC(=O)NCc2ccc(N(C)C)cc2)c2nn(-c3ccccc3)c(C)c12	3%	.	.	.	.	-7%
O=S(=O)(NCc1ccccc1)c1ccc(S(=O)(=O)N(Cc2cccs2)CC2CCCO2)cc1 (centres undefined)	6%	40µM*	2%	1%	13%	-7%
COc1ccc(NC(=O)N(C)C[C@H]2Oc3ccc(NC(=O)CCN4CCOCC4)cc3C(=O)N([C@@H](C)CO)C[C@H]2C)cc1	0%	3%	-8%	-2%	2%	5µM*
CC1(C2CCC3C4CCC5CC6(CCC5(C)C4C(=O)CC32C)OCCO6)OCCO1 (centres undefined)	12%	5%	?	56µM*	8%	-2%
O=C(Oc1cccc2cccnc12)c1ccco1	?	-19%	-9%	2%[57.1 µM]	0%	-17%
CCCCNC1=CC(=O)C(=O)c2ccccc21	-11%	8%	?	-1%	9%	25µM*
COc1ccc(C(=O)O/N=C(\N)Cc2ccc(Cl)cc2)cc1OC	?	5%	1%	4%	-2%	-15%
COc1cc(Cl)c(C)cc1NS(=O)(=O)c1c(C)nc2sccn2c1=O	7%	.	.	.	.	-20%
CCOC(=O)c1sc(=S)n(-c2ccc(OC)cc2)c1C	-13%	2%	-26%	-13%	1%	-8%
O=C(O)c1cc(O)c2c(c1)[C@H]([C@H]1c3cc(C(=O)O)cc(O)c3C(=O)c3c(O[C@@H]4O[C@H](CO)[C@@H](O)[C@H](O)[C@H]4O)cccc31)c1cccc(OC3O[C@H](CO)[C@@H](O)[C@H](O)[C@H]3O)c1C2=O (some centres undefined)	-30%	2%	3.5µM*	?	-8%	7.1µM*
Cc1nn(-c2ccccc2)c(N2CCCC2)c1/C=C1\N=C(c2ccc(F)cc2)OC1=O	-20%	?	-1%	28%	2%	-20%
O=C(O)c1ccccc1Nc1ccccc1C(=O)O	1%	13%	9%	0%	12%	-9%
Cc1ccc(N2CCN(c3c(CN4CCCC4)c(=O)oc4ccccc34)CC2)c(C)c1	0%	.	.	.	.	-4%
Cc1ccc2c(CC(=O)Nc3nnc(C(C)C)s3)coc2c1C	0%	.	.	.	.	1%
Cc1cc(NC(=O)CSCC(=O)Nc2ccccc2Oc2ccccc2)no1	-6%	-3%	-20%	-4%	0%	-4%
COC(=O)c1ccccc1NC(=O)COC(=O)c1ccccc1N=Nc1ccc(N(C)C)cc1	5%	11%	?	-10%	12%	-10%
CN(C)c1ccc(/C=C/c2nc3ccccc3c(=O)n2-c2ccc(C(=O)O)cc2)cc1	i	-29%	164%	-10%	63µM*	?
Cc1ccc2nc(NC(=O)c3nc(SCc4ccccc4C)ncc3Cl)sc2c1	5%	.	.	.	.	-23%
O=C(Nc1ccc2nc(-c3ccco3)c(-c3ccco3)nc2c1)N1CCCCCC1	371%	1%	40µM*	3%	-1%	32µM*
CC[C@H](C)/C=C/C1=CC2=C(Cl)C(=O)[C@@]3(C)OC(=O)C(C(=O)[C@H](C)[C@@H](C)O)=C3C2=CO1	-9%	-14%	50µM*	?	-21%	?
COc1ccc(NC(=O)Cn2c(=O)n(Cc3ccccc3)c(=O)c3sc4ccccc4c32)cc1	-2%	.	.	.	.	?
CCOC(=O)c1c(NC(=O)c2ccco2)n(C2CCCCC2)c2nc3ccccc3nc12	173%	-2%	-9%	-6%	1%	16µM*
COc1cccc(/C=C2\SC(=S)NC2=O)c1OS(=O)(=O)c1ccc(NC(C)=O)cc1	?	1%	79µM*	3%	-9%	-19%
N#CC(C(=O)NCc1ccccc1)c1nc2ccccc2nc1N1CCCC1 (centres undefined)	78%	89µM*	59%	115%[57.1 µM]	16%	?
Cc1ccc(S(=O)(=O)/N=C2/NC(=O)/C(=C/c3cc([N+](=O)[O-])ccc3O)S2)cc1	24%	6%	?	-25%	3%	28µM*
SMILES	HEK293 tox	EPAC2 agonist	EPAC1 antag	EPAC2 antagonist	EPAC1 agonist	USP1-UAF1 inh
COc1ccc(-c2csc(NC(=O)c3ccccc3NS(=O)(=O)c3ccc(F)c(F)c3)n2)cc1	?	10%	50µM*	16µM*	-1%	-25%
Nc1cccc2cc(S(=O)(=O)O)ccc12	-10%	11%	?	-8%	17%	7.1µM*
O=Cc1ccc(-c2ccccc2C(=O)O)o1	1%[7.66 µM]	2%	6%	2%	-3%	?
CCc1ccccc1NC(=O)COC(=O)c1c(C)nsc1NC	0%	4%	9%	3%	-7%	-22%
CN1/C(=C\C=C2/C(=O)Oc3ccccc3C2=O)C(C)(C)c2ccccc21	-24%	79µM*	i	i	79µM*	?
Cc1ccc(C2Nc3ccccc3-n3c(-c4ccccc4)c4c(=O)n(C)c(=O)n(C)c4c32)o1 (centres undefined)	1%	.	.	.	.	?
Cc1ccc(Cc2nc3ccccc3nc2SCC(=O)N2CCN(c3ccccc3F)CC2)cc1	-12%	.	.	.	.	-16%
CC(C)=CCC/C(C)=C/CC/C(C)=C/CC/C(C)=C/CC1=C(C)C(=O)c2ccccc2C1=O	-7%	-3%	?	-20%	-18%	-24%
Cc1cc(C)cc(NC(=O)CSc2oc(-c3cccs3)nc2S(=O)(=O)c2ccccc2)c1	-20%	.	.	.	.	?
Cc1ccccc1C(=O)c1cccn1CC(=O)NCCCN1CCCCC1	-5%	2%	-18%	-6%	-15%	-20%
Cc1cc(C)c2nc(N3C(=O)C(O)=C(C(=O)c4ccco4)C3c3ccco3)sc2c1 (centres undefined)	20%	5%	50µM*	-7%	-12%	-10%
O=C(CSc1nnc(-c2ccccc2)n1Cc1ccco1)Nc1ccc2c(c1)OCCO2	0%	10%	-6%	-12%	13%	-7%
CCOC(=O)c1ccccc1NC(=O)Cn1ccn2nc(-c3ccc(OCC)cc3)cc2c1=O	13%	.	.	.	.	-15%
CCc1nc2c(OCc3ccc(C(F)(F)F)cc3)cccn2c1N(C)C(=O)c1ccc(OC)cc1	2%	1%	-20%	18µM*	-4%	.
O=C(CCl)Nc1cccc(S(=O)(=O)NC2=NCCCCC2)c1	11µM*	10%	-5%	3%	2%	-3%
Cn1nc(-c2ccccc2F)c2cc(C(=O)NCc3ccccc3Cl)sc21	13%	.	.	.	.	-18%
COc1cc(/C=C/c2sc3ccccc3[n+]2CCCS(=O)(=O)[O-])ccc1O	10µM*	0%	?	?	0%	25µM*
Cc1cccc(NC(=O)Cn2c(O)c(N=NC(=O)c3ccccc3O)c3ccccc32)c1	9%	-3%	56µM*	2%	-28%	-15%
Cc1cc2ccccc2c(=O)[nH]1	-2%	3%	3%	0%	1%	-6%
CN(C)c1ccc(/C=C2\SC(=S)N(Nc3ncc(C(F)(F)F)cc3Cl)C2=O)cc1	-3%	112µM*	35%	66%	112µM*	25µM*
